# High-throughput results deposited in PubChem by several laboratories.
# ADAM10 inh = inhibitors of human ADAM10; recombinant ADAM10, EDANS/DABCYL FRET peptide cleavage, 3 h; O14672; inhibition, % at 7 µM; hit rate 0.62% among 370,000;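 active means inhibition above a per-campaign cutoff equal to the mean of compounds falling between control-based bounds plus 3 SD, cut at about 20% in these data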;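 further: 0% = DMSO wells while the 100% control is not disclosed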
# Target sequence (O14672 214-748 limits assumed): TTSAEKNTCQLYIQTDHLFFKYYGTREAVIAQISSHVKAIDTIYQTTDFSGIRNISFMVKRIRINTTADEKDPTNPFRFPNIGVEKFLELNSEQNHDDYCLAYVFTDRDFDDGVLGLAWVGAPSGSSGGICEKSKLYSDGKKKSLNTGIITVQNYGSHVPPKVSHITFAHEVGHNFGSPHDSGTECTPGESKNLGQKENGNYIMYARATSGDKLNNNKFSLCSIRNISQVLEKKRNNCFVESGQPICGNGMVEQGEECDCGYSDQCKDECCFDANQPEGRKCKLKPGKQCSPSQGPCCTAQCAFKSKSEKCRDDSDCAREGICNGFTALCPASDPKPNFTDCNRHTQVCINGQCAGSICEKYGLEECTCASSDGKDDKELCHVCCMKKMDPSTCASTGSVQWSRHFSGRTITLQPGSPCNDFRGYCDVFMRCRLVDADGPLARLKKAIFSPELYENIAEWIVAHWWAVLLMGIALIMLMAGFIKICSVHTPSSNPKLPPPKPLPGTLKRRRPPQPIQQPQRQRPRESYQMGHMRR
# V-ATPase pH = regulators of yeast V-ATPase proton transport; hit rate 0.37% among 350,000; S. cerevisiae, pHLuorin cytosolic pH fluorescence; response, % at 10 µM; in the data active means response mostly above about 7.3%, no sharp cut-off; inactive means mostly below about 5.4%; further: actives read high
# proKLK7 act = activators of human kallikrein-7 zymogen; purified proKLK7, EDANS-DABCYL substrate fluorescence; 100% is mature enzyme control, 0% vehicle; activation, % at 7 µM; hit rate 0.9% among 370,000; AID 652039;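 active means activation above the mean of all tested compounds plus 3 SD, computed per campaign excluding outliers beyond control limits, cut at about 13% in these data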
# ADAM17 inh = ADAM17 inhibition, QFRET primary screen; P78536; recombinant ADAM17, EDANS/DABCYL FRET peptide cleavage; inhibition, % at 6.95 µM; hit rate 0.83% among 370,000;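 active means inhibition above the mean of compounds lying between control limits plus 3 SD, set per campaign, cut at about 8.5% in these data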;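 further: 0% = DMSO-only wells as the low control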
# V-ATPase pH SP = yeast V-ATPase proton transport regulation; hit rate 2% among 980; S. cerevisiae pHLuorin cytosolic pH; response, % at 10 µM; shares compounds with V-ATPase pH; in the data active means response above about 24%;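 further: plate controls were vehicle wells for no effect and positive control wells for full effect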
# * marks the source's active call; other numbers are inactive results; i = inactive; nt = no result given. An excerpt weighted towards active compounds, which were near 2.3% of everything screened.
SMILES,ADAM10 inh,V-ATPase pH,proKLK7 act,ADAM17 inh,V-ATPase pH SP
O=c1c2c(-c3ccccc3)csc2ncn1/N=C/c1cccc([N+](=O)[O-])c1O,-2,82*,0,-3,4
CCCCCOC(=O)C1=C(C)NC(=O)NC1c1ccccc1 (stereo unspecified),-7,12*,0,-1,6
COC(=O)CCC(=O)Nc1nccs1,-4,-2,0,-7,nt
COCCCNC(=O)Cn1c(=O)oc2cc(S(=O)(=O)N3CC(C)CC(C)C3)ccc21 (stereo unspecified),-2,20*,0,0,nt
O=[N+]([O-])c1ccc(F)cc1OCc1nc(-c2cccs2)no1,6,15*,0,-6,0
CCOc1ccc(NC(=O)CCC(=O)NNC(=O)c2ccco2)cc1,6,9.2*,0,0,3
Nc1c(S(=O)(=O)c2cccs2)c2nc3ccccc3nc2n1Cc1ccccc1,i,-1,-27,-284,nt
O=C(NCCc1ccccc1)OCc1cn(Cc2ccccc2Cl)nn1,-1,nt,0,0,nt
Cc1cccc(-n2nc([N+](=O)[O-])c(=NC3CCN(Cc4ccccc4)CC3)n2O)c1,-3,13*,0,0,-2
CCN(C(=O)CCc1cn(CC)c2ccccc12)c1ccc(Oc2cccnc2)cc1,4,nt,1,7,nt
COc1cc(OC)cc(-c2csc(N3CCC(C(N)=O)CC3)n2)c1,4,nt,nt,0,nt
CCOc1ccccc1Nc1nc(-c2sc(C)nc2C)cs1,6,8.3*,-1,3,-1
CSc1nc(N)c(NC(=O)c2ccc(Br)o2)c(=O)[nH]1,1,11*,0,-1,3
O=[N+]([O-])c1ccc(C2CNC(c3ccccc3)O2)cc1 (stereo unspecified),-8,7.1*,0,-6,4
COC(=O)Cn1cnc2c(NC(=O)c3ccccc3)ncnc21,0,nt,0,-2,nt
CCCCN1CCN(C(=O)c2cn(C(C)c3ccccc3)nn2)CC1 (stereo unspecified),3,nt,-1,-1,nt
O=C(Nc1ccc2c(c1)nc1n2CCOC1)C1CCCCC1,-75,0,-1,-3,nt
O=C(Nc1ccn(Cc2c(F)c(F)cc(F)c2F)n1)c1cccc(Cn2cc([N+](=O)[O-])cn2)c1,2,19*,0,7,1
Cc1nc(NC(=O)c2c(-c3ccccc3Cl)noc2C)sc1C,1,13*,0,-2,4
COc1cc(OCc2ccccc2)c(CC(=O)O)c([N+](=O)[O-])c1,6,0,0,0,nt
COCCN=c1scc(-c2cccs2)n1/N=C/c1ccc(O)c(O)c1O,24*,-5,0,14*,nt
O=C(Cc1c[nH]c2ccccc12)Nc1ccc(Nc2cccnc2)cc1,-7,nt,0,-1,nt
Cc1c(O)c(CN2CCCC2)cc2c1oc(=O)c1ccccc12,-19,5,0,-5,nt
CC(C)CN1C(=O)[C@@]2(CC(=O)N(C)C2c2ccccc2)c2cc(-n3cc(C(C)(C)O)nn3)ccc21 (stereo partly specified),-1,nt,0,1,nt
CCOc1ccc(C2Nc3ccccc3NC3=C2C(=O)CC(C)(C)C3)cc1OC (stereo unspecified),-5,0,-2,-4,nt
SMILES,ADAM10 inh,V-ATPase pH,proKLK7 act,ADAM17 inh,V-ATPase pH SP
CCCCCC(=O)N1CC2(CC(c3cccc(NC(=O)COc4ccc(Cl)cc4)c3)=NO2)C[C@@H]1C(N)=O (stereo partly specified),9,0,0,4,nt
Cc1cc(C)cc(NS(=O)(=O)c2ccc3[nH]cc(C(=O)N4CCc5ccccc54)c(=O)c3c2)c1,12,-1,0,6,nt
NS(=O)(=O)c1ccc(NC(CNS(=O)(=O)c2ccccc2)c2ccccc2)cc1 (stereo unspecified),-5,-2,0,-5,nt
COC(=O)Cc1c(C)c2ccc(OC3CCCCC3=O)cc2oc1=O (stereo unspecified),i,-2,4,-476,nt
COc1cc(O)c(C(=O)O)c(CCc2ccccc2)c1,3,-1,1,0,nt
Cc1cc(C(=O)O)c2ccccc2n1,-1,16*,0,4,4
O=C(Nc1nc(N2C(=O)c3ccccc3C2=O)n(-c2ccccc2)n1)c1ccccc1,0,0,0,-1,nt
O=C(O)c1ccc(-c2nc(-c3ccc(Cl)cc3)cs2)cc1,-15,0,0,-6,nt
COC(=O)C1=C(C)N(CCc2ccc(OC)c(OC)c2)C(=O)C1,12,31*,1,-1,nt
Cc1cc(C)c(NC(=O)CSc2ccc(-c3ccccn3)nn2)c(C)c1,2,11*,0,-4,0
